Screening data deposited in PubChem by Sanford-Burnham Center for Chemical Genomics.
The list is not random: actives were taken first. Their share in the collection is about 6.3%.
tim23-1 inh: growth inhibitors of tim23-1 mutant yeast. S. cerevisiae tim23-1 growth, BacTiter-Glo luminescence, 24 h. inhibition, % at 20 µM. 1.3% of 330,000 active. AID 463212;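 active means growth inhibition of the mutant yeast at or above 50%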;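 further: temperature-sensitive mutant grown at 25 °C; plate controls were DMSO-treated mutant yeast for no effect and medium wells lacking yeast for full effect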
TIM10 inh: inhibits growth of TIM10 yeast strain; S. cerevisiae TIM10 strain growth, BacTiter-Glo luminescence, 24 h; inhibition, % at 10 µM; 1.4% of 330,000 active; AID 463195;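 active means inhibition of 40% or more at the single tested concentration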;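 further: wild-type TIM10 isogenic control strain grown at permissive 25 °C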
MPTP block: inhibitors of mitochondrial permeability transition pore; isolated mouse mitochondria, Ca2+ swelling absorbance, 30 min; inhibition, % at 10 µM; 1.4% of 360,000 active;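 active means inhibition of 50% or more, scaled per plate between neutral and stimulator controls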;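 further: 0% = DMSO wells given calcium and 100% = 1 mM EGTA wells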
Mdm2-MdmX inh: human Mdm2/MdmX binding inhibition | 3% of 330,000 active | AID 485346 | SaOS-2 split-luciferase Mdm2/MdmX complementation, luminescence | inhibition, % at 8 µM;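 active means inhibition of at least 50% at 8 µM in the primary screen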
Target sequence (O15151 whole entry, looked up): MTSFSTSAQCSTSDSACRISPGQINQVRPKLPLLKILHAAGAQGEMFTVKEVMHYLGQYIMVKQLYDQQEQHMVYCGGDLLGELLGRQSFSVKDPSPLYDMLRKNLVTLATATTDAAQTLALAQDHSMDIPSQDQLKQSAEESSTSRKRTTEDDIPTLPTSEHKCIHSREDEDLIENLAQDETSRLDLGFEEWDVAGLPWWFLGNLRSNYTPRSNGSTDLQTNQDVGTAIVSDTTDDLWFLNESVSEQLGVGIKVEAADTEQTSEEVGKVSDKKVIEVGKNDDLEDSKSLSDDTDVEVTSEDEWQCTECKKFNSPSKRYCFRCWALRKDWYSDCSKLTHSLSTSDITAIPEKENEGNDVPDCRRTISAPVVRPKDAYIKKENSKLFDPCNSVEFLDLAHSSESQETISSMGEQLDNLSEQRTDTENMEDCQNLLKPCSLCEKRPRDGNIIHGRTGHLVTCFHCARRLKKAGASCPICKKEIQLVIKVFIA
Target sequence (Q00987 whole entry, looked up): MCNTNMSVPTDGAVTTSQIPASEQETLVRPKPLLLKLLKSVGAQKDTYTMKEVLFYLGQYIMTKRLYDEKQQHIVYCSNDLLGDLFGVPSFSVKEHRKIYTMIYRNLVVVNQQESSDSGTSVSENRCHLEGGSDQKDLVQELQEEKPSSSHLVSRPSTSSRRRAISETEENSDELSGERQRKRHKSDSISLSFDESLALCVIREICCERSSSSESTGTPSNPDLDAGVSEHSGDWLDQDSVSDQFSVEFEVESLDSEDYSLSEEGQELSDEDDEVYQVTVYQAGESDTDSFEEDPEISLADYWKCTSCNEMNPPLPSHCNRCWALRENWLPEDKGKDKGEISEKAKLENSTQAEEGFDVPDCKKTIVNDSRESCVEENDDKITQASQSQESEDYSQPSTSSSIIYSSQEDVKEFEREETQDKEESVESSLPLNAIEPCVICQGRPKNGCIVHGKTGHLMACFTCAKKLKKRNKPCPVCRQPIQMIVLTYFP
tim10-1 inh: growth inhibitors of tim10-1 mutant yeast. S. cerevisiae tim10-1 ts strain growth, BacTiter-Glo, 24 h. inhibition, % at 20 µM. 2.2% of 330,000 active. AID 463190;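 active means inhibition of at least 40%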;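 further: mutant grown at 25 °C; 0% = DMSO wells with yeast and 100% = wells holding no yeast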
MPTP counter: Rhodamine 123 counter-screen of mitochondrial pore hits. shares compounds with MPTP block. isolated mitochondria, membrane potential, Rhodamine 123 fluorescence. inhibition, % at 10 µM. 78% of 5,000 active; in the data active means inhibition above about 22%;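 further: 0% = DMSO vehicle and 100% = positive control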
MPTP abs DR: MPTP inhibition, dose response swelling confirmation; isolated mitochondria swelling, absorbance; IC50, µM; shares compounds with MPTP block; 58% of 780 active; in the data active means IC50 below about 20 µM
MPTP counter DR: MPTP inhibitor counter-screen activity, dose response; 49% of 780 active; isolated mitochondria counterscreen, fluorescence read-out; AID 651564; shares compounds with MPTP block; IC50, µM; in the data active means IC50 below about 80 µM
Starred values were filed as active, the others as inactive; i = inactive; x = not tested or not shown.

SMILES	tim23-1 inh	TIM10 inh	MPTP block	Mdm2-MdmX inh	tim10-1 inh	MPTP counter	others
COc1ccc(-n2cc(CNCCN3CCOC3=O)c(-c3ccccc3Cl)n2)cc1	4	-15	-1	15	8	x
CCC(C(=O)N1CCN(Cc2ccc3c(c2)OCO3)CC1)n1nnc2ccccc2c1=O (configuration not stated)	x	x	-2	x	x	x
CCc1ccc2c(c1)cc(CN(C(=S)Nc1ccc(Cl)cc1)C1CC1)c1nnnn12	-2	10	146*	23	15	10	MPTP abs DR=>100;MPTP counter DR=>80
COc1ccc(-c2ccc3c(c2)S(=O)(=O)c2cccc(C(=O)NC4CCCC4)c2C3=O)cc1OC	0	-2	-2	18	-7	x
COC(=O)[C@]12CCCCC=C1N(CCC1=CCCCC1)C(=O)[C@H](CC(=O)N1CCCC1)C2	x	x	-1	x	x	x
COc1ccccc1CNc1nc(NCc2ccccc2OC)c2sccc2n1	x	x	85*	x	x	115*
c1ccc(-c2cc3nc(NCC4CC4)nc(NCC4CCCCC4)c3s2)cc1	x	x	75*	x	x	97*
CCOC(=O)C1=C(Cc2ccc(OC)cc2)C(=O)c2ccccc2C1=O	x	x	15	x	x	x
CC(C)COC(=O)NCC12C=CC(O1)C1C(=O)N(c3ccc(Cl)cc3)C(=O)C12 (configuration not stated)	18	14	85*	25	34	9
COCc1c(C#N)c(NCc2cc(OC)c(OC)c(OC)c2)nc(C)c1[N+](=O)[O-]	10	-18	75*	31	5	34*
CS(=O)(=O)c1ccc(S(=O)CC(=O)OCc2ccccc2)c([N+](=O)[O-])c1 (configuration not stated)	x	x	2	x	x	x
O=C(O)c1ccc(C[n+]2c(-c3ccccc3)csc2Nc2ccccc2)cc1	25	34	-5	15	36	x
CS(=O)(=O)c1ccc2nc(NC(=O)c3ccccc3)sc2c1	23	14	0	-93	23	x
CC(=O)Nc1ccc(NC(=O)CSc2ccc(C(F)(F)F)cc2[N+](=O)[O-])cc1	12	4	1	-3	8	x
COc1cc(NC(=O)Nc2cccc([N+](=O)[O-])c2)cc(OC)c1	-3	5	98*	26	20	89*
O=C(NC1CCCC1)C(c1ccccc1)n1c(-c2ccc3c(c2)CCO3)nc2ccccc21 (configuration not stated)	x	x	-2	x	x	x
O=C(C[C@H]1CC[C@@H]2[C@H](COC[C@H](O)CN2Cc2cccc(C(F)(F)F)c2)O1)NCCc1ccccc1	x	x	2	x	x	x
CCCN1C(=O)/C(=C/c2ccc(C)s2)SC1=Nc1ccc(OC)cc1	-6	6	-7	10	7	x
CCCCCCc1cc2cc(C(=O)NC)c(=N)oc2cc1O	26	15	96*	50	31	91*
CCc1nnc(NC(=O)COc2ccc([N+](=O)[O-])cc2)s1	-18	-23	-2	0	-21	x
Cc1c(Cc2ccccc2)c(=O)[nH]c(=O)n1C	x	x	-2	x	x	x
C1=C(c2ccc(-c3ccccc3)cc2)Nc2ncnn2C1c1ccco1 (configuration not stated)	x	x	58*	x	x	9
Cc1ccc(C(=O)Cc2ccccc2)c(O)c1	x	x	1	x	x	x
COc1ccc(-c2[nH]c(-c3ccc(SC)cc3)nc2SCC(=O)Nc2nccs2)cc1	-16	-3	68*	0	-3	49*
CCNC(=O)C1(C)CCN1C(=O)CCc1cccc(Cl)c1 (configuration not stated)	x	x	2	x	x	x
SMILES	tim23-1 inh	TIM10 inh	MPTP block	Mdm2-MdmX inh	tim10-1 inh	MPTP counter	others
COc1ccccc1CNc1nc(NCc2ccc(NC(C)=O)cc2)c2sccc2n1	x	x	-1	x	x	x
Cc1ccccc1/C=N/Nc1ccnc2cc(Cl)ccc12	x	x	99*	x	x	91*
CCCCNCCOCCOc1ccc(C)cc1Br	9	-13	61*	16	-39	-11	MPTP abs DR=i;MPTP counter DR=>80
Cc1cc(NNC(=O)c2cccc(C(F)(F)F)c2)nc2c1c(C)nn2C	5	-21	86*	0	-25	41*
O=C(CCSc1ccc(Cl)c(Cl)c1)NC12CC3CC(CC(C3)C1)C2	35	28	52*	-19	38	45*
CC(=O)N1CCN(c2ccc(Oc3ccc([N+](=O)[O-])c(C(F)(F)F)c3)cc2)CC1	28	24	80*	49	24	76*
CC1CN=C(c2ccccc2)O1 (configuration not stated)	x	x	0	x	x	x
CCN(CC)c1ccc(/C=N/N(c2ccccc2)c2ccccc2)c(O)c1	7	2	97*	-6	9	54*
CCCC1CC(CSC(=N)N)OC1=O (configuration not stated)	-3	-2	-5	5	3	x
CN(Cc1ccc(Cl)cc1Cl)C(=O)C1CC(=O)N(Cc2ccco2)C1 (configuration not stated)	x	x	-1	x	x	x
Cc1ccc(SCCC(=O)Nc2ccc(Br)c(C)c2)cc1	10	17	86*	23	10	92*
N#Cc1c(-c2ccc(Cl)cc2)c(-c2ccc(Cl)cc2)nn(CCOC(=O)CCC(=O)O)c1=O	x	x	-1	x	x	x
Fc1ccc2[nH]c3c(N4CCN(c5ccccc5)CC4)ncnc3c2c1	4	-1	98*	44	6	112*
CC(=O)c1ccc2noc(-c3ccccc3)c2c1	4	-5	-1	5	-5	x
Fc1ccc(NC(=S)Nc2ccc(Br)cc2)cc1	35	25	73*	6	38	93*
Cc1ccc(NC(=O)CC(=O)c2ccc([N+](=O)[O-])cc2)cc1S(=O)(=O)Nc1cccc(Cl)c1	16	11	80*	0	30	55*
O=C(/C(Br)=C/Nc1cc(Cl)ccc1Cl)C(F)(F)F	13	10	96*	1	8	93*
O=C(CCc1ccccc1)NC(NC(=S)Nc1ccc(Br)cc1)C(Cl)(Cl)Cl (configuration not stated)	4	3	81*	9	-6	81*
Cc1ccc(S(=O)(=O)N2CCN(c3ncnc4sccc34)CC2)cc1	48	7	82*	22	25	85*
COc1ccc(-n2c(SCCNCCO)nc3sc4c(c3c2=O)CCCC4)cc1	16	12	76*	32	15	-20	MPTP abs DR=8.3*;MPTP counter DR=>80
CCc1nc2ccc(C(=O)N3CCN(S(=O)(=O)CC)CC3)cn2c1N(CC)CCN(C)C	x	x	1	x	x	x
O=C1NC[C@@H](CCCCN2CCN(CCC3CCCCC3)C(=O)C2=O)N(CC2CCCCC2)C1=O	x	x	-1	x	x	x
